# Compounds with a hit are over-represented: about 3.1% of the library has one in this group of screens.
# HSP90 inh – inhibitors of HSP90 luciferase refolding in rabbit reticulocyte lysate. inhibition, % at 5.6 µM. 290,000 tested, 0.91% active. AID 1789. luciferase refolding luminescence, 3 h;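 active = inhibition above the screen-wide mean plus 3 SD, computed separately per campaign, cut at about 16% in these data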;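 note: 0% = DMSO wells and 100% = 60 µM geldanamycin wells; inhibitors lower the luminescence because luciferase stays unfolded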
# ARNT-TACC3 inh – disruptors of human ARNT/TACC3 interaction; Q9Y6A5; AlphaScreen His-ARNT PAS-B/GST-TACC3 binding, luminescence; TACC3 fragment carries E629A point mutation; inhibition, % at 9.99 µM; 390,000 tested, 0.66% active; AID 623870;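 active = mean inhibition of replicates at least 50% and at least half of replicates each reaching 50%; inconclusive = half or more replicates reach 50% but mean below 50%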;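 note: 0% = complete ARNT plus TACC3 wells and 100% = ARNT alone without TACC3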
# HSF1 activator – increases HSF-1 driven luciferase reporter signal; NIH3T3-HGL HSF-1 luciferase reporter, MG132, 8 h; 100% = twice DMSO control signal; 300,000 tested, 1.7% active; activation, % at 9 µM; AID 504408;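 active = mean replicate activation of at least 50% with a set share of replicates each reaching 50%; inconclusive = only one of those two conditions met; inactive = mean below 50% and too few replicates reaching it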;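 note: 0% = median of the neutral control wells and 100% = twice that signal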
# HIF activator – HIF pathway transcriptional activation; U2OS HRE-luciferase reporter, luminescence; normalized: DMSO 0%, desferrioxamine 100%; activation, % at 7.5 µM (by protocol); 300,000 tested, 0.32% active; AID 1910;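 active = mean activation of at least 10% of the iron chelator positive control signal, with at least half of replicates also reaching 10%; inconclusive = mean and replicate majority disagree about reaching 10%; inactive = mean and most replicates under 10%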
# HSF1 inh – HSF1 inhibition; NIH3T3-HGL HSE-luciferase, MG132-induced, luminescence 8 h; stronger effect = lower value; activity change, negative = inhibition, % at 7.5 µM (by protocol); 300,000 tested, 0.77% active; AID 2098;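 active = more than half of replicate wells show activity change below -50%, luminescence cut by over half; inconclusive = some wells, but at most half, below -50%; inactive = no replicate well below -50%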;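 note: luciferase reports HSF-1 transcriptional activity via heat shock element; 0% = median of DMSO wells and -100% = zero luminescence signal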
# * marks the source's active call; other numbers are inactive results; ? = inconclusive; . = no result shown.
SMILES,HSP90 inh,ARNT-TACC3 inh,HSF1 activator,HIF activator,HSF1 inh
Clc1ccc(CON/C=N/c2ncnc3sccc23)cc1,17*,-3,-9,0,-10
CCCN1C[C@@H](C)[C@H](OC)CN(C)C(=O)c2ccc(NC(=O)Nc3ccccc3F)cc2OC[C@@H]1C,.,-4,.,.,.
CC(=Nc1ccc(Br)cc1)c1sc2ccccc2c1O,-2,7,60*,3,42
CC(C)Oc1ccc(N2C(=O)c3ccccc3C2=O)cc1,3,-3,58*,0,8
CC(C)NC(=O)N(C)C[C@H]1Oc2ccc(NC(=O)c3ccncc3)cc2CC(=O)N([C@H](C)CO)C[C@H]1C,.,-6,.,.,.
Cc1ccc(O)c(C(=O)/C=C/c2ccc3c(c2)OCCCO3)c1,-1,-3,448*,3,278
CCOC(=O)CSc1nc2ccccc2c(=O)n1C1CCCC1,2,.,17,0,2
N#CC1=C(N)C(C#N)(C#N)C(c2cccnc2)C2CCCC=C12 (configuration not stated),-4,.,.,.,.
Cc1noc(C)c1NC(=O)Nc1ccc2c(c1)C(=O)N([C@@H](C)CO)C[C@@H](C)[C@@H](CN(C)Cc1ccc(C(F)(F)F)cc1)OCCCC[C@@H](C)O2,.,-14,.,.,.
CC(C(=O)NN=C(c1ccccc1)c1ccccc1)N1CCCC1 (configuration not stated),0,1,55*,-1,17
c1ccc(-n2cc(CN3CCCC3)c(-c3ccc4c(c3)OCO4)n2)cc1,2,-2,55*,0,37
O=C(C[C@H]1C=C[C@@H](NC(=O)C2CCOCC2)[C@H](CO)O1)NCC1CCCCC1,.,-8,.,.,.
CN(C)c1ccc(C(=O)n2nnc3ccccc32)cc1,6,-8,56*,0,43
CCOC(=O)c1c(-c2ccc(C)o2)csc1NC(=O)COC(=O)c1ccc(NC(N)=O)cc1,3,27,74*,-1,74
COc1cccc(-n2nnc3c(=O)n(Cc4ccccc4Cl)cnc32)c1,7,5,-62,1,-58*
Cc1ccc2nc(SCC(=O)Nc3cccc(S(=O)(=O)NC4=NCCCCC4)c3)[nH]c2c1,-6,7,112*,-1,54
CNC(=O)C[C@H]1CC[C@H]2[C@@H](COc3ccc(NC(=O)c4ccno4)cc3C(=O)N2C)O1,.,-2,.,.,.
Cc1csc(NC(=O)Cc2c[nH]c3ccccc23)n1,-3,10,63*,2,33
COCCNC(=O)C[C@H]1C[C@H]2c3cc(NS(=O)(=O)c4ccccc4)ccc3O[C@H]2[C@@H](CO)O1,.,-2,.,.,.
C[C@@H]1CN([C@H](C)CO)C(=O)c2cc(C#Cc3cccc(F)c3)cnc2O[C@H]1CN(C)C(=O)C1CCCCC1,.,6,.,.,.
COc1ccc(OCC(=O)NC(=S)NNC(=O)COc2ccc(Br)cc2Cl)cc1,-1,12,-2,0,-5
CCOC(=O)c1cc(NC(=O)COc2ccc([N+](=O)[O-])cc2)cc(C(=O)OCC)c1,2,-3,53*,0,18
CCCCCC(=O)NNC(=S)NC(=O)c1cccc([N+](=O)[O-])c1,-1,26,3,62*,-2
O=C(NCc1ccc(F)cc1)[C@@H]1[C@@H](CO)[C@@H]2Cn3c(cccc3=O)[C@@H]2N1CCC(F)(F)F,.,7,.,.,.
CO[C@@H]1CN(C)C(=O)c2ccc(NC(=O)Nc3cc(Cl)cc(Cl)c3)cc2OC[C@H](C)NC[C@@H]1C,.,13,.,.,.
SMILES,HSP90 inh,ARNT-TACC3 inh,HSF1 activator,HIF activator,HSF1 inh
CC(=O)Nc1ccc(N=NN2CCOCC2)cc1,4,2,-2,0,-5
c1ccc(CSc2ncnc3c2oc2ccccc23)cc1,1,-1,1,-2,3
C=CCn1c(-c2cccc3ccccc23)n[nH]c1=S,4,-13,-79,0,-73*
CC(C)NC(=O)Nc1ccc2c(c1)C(=O)N([C@H](C)CO)C[C@@H](C)[C@H](CN(C)S(=O)(=O)c1ccc(F)cc1)OCCCC[C@@H](C)O2,.,-1,.,.,.
OC[C@H]1[C@H](c2ccc(Br)cc2)[C@H]2CN(Cc3cncnc3)CCCCN21,.,-1,.,.,.
c1ccc(-c2nc(N3CCOCC3)c3ccccc3n2)nc1,0,.,-21,0,-9
CCCNC(=O)N(C)C[C@@H]1Oc2ncc(C3=CCCC3)cc2C(=O)N([C@@H](C)CO)C[C@H]1C,.,-7,.,.,.
C[C@H](CO)N1C[C@H](C)[C@@H](CN(C)C(=O)CCCN(C)C)OCCCC[C@H](C)Oc2ccc(NS(=O)(=O)c3ccccc3)cc2C1=O,.,-16,.,.,.
CS(=O)(=O)c1nc(-c2ccco2)cc(C(F)(F)F)n1,3,.,-73,-4,-74*
CC1=NN(C(=O)c2ccccc2)C(O)(c2ccc(Br)cc2)C1 (configuration not stated),-1,0,83*,1,43
CCCN1C[C@@H](C)[C@H](OC)CN(C)C(=O)c2cc(NC(=O)c3cnccn3)ccc2OC[C@H]1C,.,-3,.,.,.
CC(C)c1cc(C(=O)Nc2sc3c(c2C#N)CCC3)no1,-4,-5,-5,0,1
O=C(NC(=S)N1CCN(c2ccc(C(F)(F)F)cc2[N+](=O)[O-])CC1)c1cccs1,-3,11,-94,-7,-94*
COc1ccc(C(C(=O)NC2CCCCC2)N(C(=O)CCl)c2ccc(OC)cc2)cc1 (configuration not stated),4,-6,-35,0,-39
COCCNC(=S)N/N=C/c1ccccc1C(=O)O,3,16,-23,-1,-1
CCc1ccc(-c2nc(CN3CCCC(C(=O)NCCc4ccc(OC)c(OC)c4)C3)c(C)o2)cc1 (configuration not stated),12,11,3,0,-5
c1cn(CCCNC2=NCCCCC2)cn1,1,97*,-13,1,-8
COc1ccccc1NC(=O)N[C@H]1CC[C@@H](CC(=O)N2CCC(Cc3ccccc3)CC2)O[C@H]1CO,.,5,.,.,.
COc1cc2ccccc2cc1C(=O)Nc1ccccc1Cl,-4,-8,93*,5,66
CCC(=O)N(C)C[C@H]1Oc2ncc(C3=CCCC3)cc2C(=O)N([C@@H](C)CO)C[C@@H]1C,.,0,.,.,.
O=C(O)CSc1nc(-c2ccc(Cl)cc2)nc2c1oc1ccccc12,0,2,11,0,-1
O=c1c2c3c(sc2nc(NCCO)n1Cc1ccco1)CCCCC3,4,-2,-61,1,-57*
COc1ccccc1NC(=O)C1CCN(S(=O)(=O)c2ccc3c(c2)NC(=O)CO3)CC1,5,5,-1,0,-5
COc1ccc2oc(=O)c(C(=O)NC3CCCCCC3)cc2c1,-4,-6,17,9.9*,10

# Bioassay records from PubChem BioAssay.
